# Measurements reported in article PMC7862700, “An all-to-all approach to the identification of sequence-specific readers for epigenetic DNA modifications on cytosine”.
# Assays:
# Test in all cases: DAPPL (digital affinity profiling via proximity ligation, sequencing); 10 mM Tris-HCl pH 7.5, 50 mM NaCl, 1 mM DTT, 4% glycerol, room temperature, 30 min; GST-TFs on glutathione beads, 16-mer random dsDNA library, 0.1% formaldehyde crosslink after washing; high values mean tight binding
# Conditions in all cases: protein: recombinant; tags: N-terminal GST; dsDNA, one strand shown
# FLI1 = target: T1, FLI1 (Homo sapiens, UniProt Q01543 1-452)
# T1 sequence: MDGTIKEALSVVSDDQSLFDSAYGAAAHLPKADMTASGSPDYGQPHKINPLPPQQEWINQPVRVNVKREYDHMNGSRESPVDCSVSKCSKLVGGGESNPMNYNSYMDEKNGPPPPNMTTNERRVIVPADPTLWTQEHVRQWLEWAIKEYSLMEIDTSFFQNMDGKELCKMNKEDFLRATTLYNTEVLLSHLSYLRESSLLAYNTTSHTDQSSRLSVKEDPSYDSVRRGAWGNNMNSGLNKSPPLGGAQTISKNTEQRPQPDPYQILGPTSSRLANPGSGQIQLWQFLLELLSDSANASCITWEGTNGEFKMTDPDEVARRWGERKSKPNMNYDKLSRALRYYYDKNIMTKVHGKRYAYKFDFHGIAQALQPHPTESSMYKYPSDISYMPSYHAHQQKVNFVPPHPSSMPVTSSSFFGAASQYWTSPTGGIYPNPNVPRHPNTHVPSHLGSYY
# Outline: (§1)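 GST fusions of human transcription factors were expressed in yeast and captured with glutathione beads. Once given DNA barcodes and pooled alongside a tag-only sample, they were incubated for 30 min at room temperature with 200 nmole of a random double-stranded 16-mer DNA library in Tris/NaCl/DTT/glycerol buffer, then washed, crosslinked (0.1% formaldehyde), proximity-ligated, PCR-amplified and sequenced on an Illumina NextSeq500. The binding signal of each hexamer is its read frequency for a factor divided by its frequency for the tag-only sample.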
# ELK1 = target: T2, ELK1 (Homo sapiens, UniProt P19419 1-428)
# T2 sequence: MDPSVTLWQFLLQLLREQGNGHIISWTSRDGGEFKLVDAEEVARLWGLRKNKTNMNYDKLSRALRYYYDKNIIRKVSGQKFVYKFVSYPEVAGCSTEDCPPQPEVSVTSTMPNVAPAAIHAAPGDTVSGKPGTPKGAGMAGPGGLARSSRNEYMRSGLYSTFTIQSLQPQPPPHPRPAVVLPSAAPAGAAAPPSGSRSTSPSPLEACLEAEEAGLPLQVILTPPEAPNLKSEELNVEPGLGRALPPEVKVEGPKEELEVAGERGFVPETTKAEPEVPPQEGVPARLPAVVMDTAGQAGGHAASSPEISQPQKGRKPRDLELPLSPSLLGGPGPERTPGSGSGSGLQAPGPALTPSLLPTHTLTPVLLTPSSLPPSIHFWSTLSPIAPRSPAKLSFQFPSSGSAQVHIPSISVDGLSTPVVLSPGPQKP
# Outline: as §1
# GABPA = target: T3, GABPA (Homo sapiens, UniProt Q06546 1-454)
# T3 sequence: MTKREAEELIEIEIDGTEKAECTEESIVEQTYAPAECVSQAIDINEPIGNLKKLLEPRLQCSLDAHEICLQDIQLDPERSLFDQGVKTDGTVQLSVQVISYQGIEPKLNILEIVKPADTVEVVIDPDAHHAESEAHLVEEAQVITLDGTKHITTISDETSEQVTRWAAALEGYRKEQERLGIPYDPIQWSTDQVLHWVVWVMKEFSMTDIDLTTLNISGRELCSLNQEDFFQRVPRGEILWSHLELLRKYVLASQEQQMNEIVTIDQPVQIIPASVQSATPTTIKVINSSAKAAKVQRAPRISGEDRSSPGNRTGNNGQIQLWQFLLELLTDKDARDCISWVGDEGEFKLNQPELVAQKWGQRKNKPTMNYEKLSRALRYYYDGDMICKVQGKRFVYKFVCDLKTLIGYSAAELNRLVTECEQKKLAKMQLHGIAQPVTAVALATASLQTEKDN
# Outline: as §1
# ERG = target: T4, ERG (Homo sapiens, UniProt P11308 1-479)
# T4 sequence: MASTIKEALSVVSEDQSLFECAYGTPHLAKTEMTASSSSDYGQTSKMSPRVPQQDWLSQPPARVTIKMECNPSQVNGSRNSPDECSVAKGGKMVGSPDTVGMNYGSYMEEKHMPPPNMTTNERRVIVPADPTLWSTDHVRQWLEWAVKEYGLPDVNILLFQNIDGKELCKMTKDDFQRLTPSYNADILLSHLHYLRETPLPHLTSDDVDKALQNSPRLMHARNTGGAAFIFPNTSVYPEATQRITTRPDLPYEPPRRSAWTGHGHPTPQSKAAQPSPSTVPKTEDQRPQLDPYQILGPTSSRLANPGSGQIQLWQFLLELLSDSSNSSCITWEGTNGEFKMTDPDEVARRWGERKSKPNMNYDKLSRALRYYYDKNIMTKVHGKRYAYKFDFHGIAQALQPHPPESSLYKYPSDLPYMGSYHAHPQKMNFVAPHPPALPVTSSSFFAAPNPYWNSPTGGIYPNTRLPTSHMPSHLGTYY
# Outline: as §1
# ELF1 = ELF1 (Homo sapiens, UniProt P32519 1-619)
# Outline: as §1
# EHF = target: T5, EHF (Homo sapiens, UniProt Q9NZC4 1-300)
# T5 sequence: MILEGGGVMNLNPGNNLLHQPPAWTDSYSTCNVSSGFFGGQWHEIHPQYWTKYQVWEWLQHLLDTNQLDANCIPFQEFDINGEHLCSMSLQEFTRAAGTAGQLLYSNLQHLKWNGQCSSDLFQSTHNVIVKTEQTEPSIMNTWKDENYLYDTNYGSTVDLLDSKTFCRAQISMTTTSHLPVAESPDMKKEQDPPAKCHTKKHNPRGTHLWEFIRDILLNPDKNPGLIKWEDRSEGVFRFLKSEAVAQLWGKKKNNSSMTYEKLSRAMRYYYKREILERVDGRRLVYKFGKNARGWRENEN
# Outline: as §1
# SPI1 = SPI1 (Homo sapiens, UniProt P17947 1-270)
# Outline: as §1
# SPIB = SPIB (Homo sapiens, UniProt Q01892 1-262)
# Outline: as §1
# ELK3 = target: T6, ELK3 (Homo sapiens, UniProt P41970 1-407)
# T6 sequence: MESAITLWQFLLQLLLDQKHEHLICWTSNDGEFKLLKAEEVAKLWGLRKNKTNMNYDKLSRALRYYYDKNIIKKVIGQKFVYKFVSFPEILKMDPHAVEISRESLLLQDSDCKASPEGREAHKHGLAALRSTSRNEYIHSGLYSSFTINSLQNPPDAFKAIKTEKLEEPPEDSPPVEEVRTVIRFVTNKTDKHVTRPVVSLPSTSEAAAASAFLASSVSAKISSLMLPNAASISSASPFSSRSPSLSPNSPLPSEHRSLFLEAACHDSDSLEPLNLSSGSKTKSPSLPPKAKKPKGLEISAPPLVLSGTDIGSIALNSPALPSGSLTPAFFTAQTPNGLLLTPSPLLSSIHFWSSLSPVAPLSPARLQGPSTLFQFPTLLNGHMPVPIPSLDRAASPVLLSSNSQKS
# Outline: as §1
# Chain of ELF1 (P32519 whole entry): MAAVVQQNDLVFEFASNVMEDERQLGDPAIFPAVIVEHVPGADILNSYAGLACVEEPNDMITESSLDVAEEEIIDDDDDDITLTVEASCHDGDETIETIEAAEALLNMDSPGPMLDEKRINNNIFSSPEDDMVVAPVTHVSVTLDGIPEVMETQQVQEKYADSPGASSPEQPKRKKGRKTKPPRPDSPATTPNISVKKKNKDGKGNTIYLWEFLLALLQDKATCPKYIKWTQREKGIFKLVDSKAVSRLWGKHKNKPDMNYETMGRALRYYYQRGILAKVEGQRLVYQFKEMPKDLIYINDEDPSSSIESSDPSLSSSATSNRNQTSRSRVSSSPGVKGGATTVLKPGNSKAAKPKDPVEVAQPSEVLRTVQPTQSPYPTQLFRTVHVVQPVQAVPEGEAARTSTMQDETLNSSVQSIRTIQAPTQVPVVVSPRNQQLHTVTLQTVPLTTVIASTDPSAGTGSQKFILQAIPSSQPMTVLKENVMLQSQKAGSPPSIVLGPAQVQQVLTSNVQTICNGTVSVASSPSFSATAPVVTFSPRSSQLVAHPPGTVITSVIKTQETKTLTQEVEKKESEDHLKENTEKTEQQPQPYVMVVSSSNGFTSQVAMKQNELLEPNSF
# Chain of SPIB (Q01892 whole entry): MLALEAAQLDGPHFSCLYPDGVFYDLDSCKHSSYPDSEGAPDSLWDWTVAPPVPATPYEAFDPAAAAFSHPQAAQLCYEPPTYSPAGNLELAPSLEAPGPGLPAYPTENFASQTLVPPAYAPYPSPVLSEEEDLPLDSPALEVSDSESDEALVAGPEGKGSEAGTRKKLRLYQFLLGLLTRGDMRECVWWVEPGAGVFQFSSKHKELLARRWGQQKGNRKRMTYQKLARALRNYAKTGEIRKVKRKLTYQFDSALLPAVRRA
sequence,measurement,setting,value
ATGCTC,binding signal,FLI1,"1.43 fold enrichment (6-mer frequency, TF over GST control)"
same,binding signal,ELK1,"1.31 fold enrichment (6-mer frequency, TF over GST control)"
same,binding signal,GABPA,"1.36 fold enrichment (6-mer frequency, TF over GST control)"
same,binding signal,ERG,"1.34 fold enrichment (6-mer frequency, TF over GST control)"
same,binding signal,ELF1,"1.36 fold enrichment (6-mer frequency, TF over GST control)"
same,binding signal,EHF,"1.34 fold enrichment (6-mer frequency, TF over GST control)"
same,binding signal,SPI1,"1.41 fold enrichment (6-mer frequency, TF over GST control)"
same,binding signal,SPIB,"1.35 fold enrichment (6-mer frequency, TF over GST control)"
same,binding signal,ELK3,"1.27 fold enrichment (6-mer frequency, TF over GST control)"
